This is a sample that favours compounds with a hit; in the whole collection about 4.1% have one here.
DAX1 inh-1: blocks DAX1 repression of SF-1 activated StAR promoter. hit rate 1.1% among 370,000. HEK293T StAR-luciferase reporter, SF-1/DAX-1 repression relief. inhibition, % at 6.8 µM;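 active = inhibition above the mean over all tested compounds plus 3 SD, cut at about 3.6% in these data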;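 also: 0% = DAX-1 cells with DMSO and 100% = cells lacking DAX-1 with DMSO; higher inhibition means more luminescence from relief of DAX-1 repression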
DAX1 inh-2: inhibitors of human orphan nuclear receptor DAX1 (NR0B1) | P51843 | HEK293 Gal4-DAX1 luciferase reporter, luminescence | inhibition, % at 6.75 µM | hit rate 0.99% among 340,000 | AID 504766;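 active = inhibition above the mean over all tested compounds plus 3 SD, cut at about 4.2% in these data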;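 also: 0% = DAX1-transfected cells with DMSO and 100% = empty-vector control cells with DMSO; inhibition shows as a rise in luminescence from relieved DAX1 repression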
Target sequence (P51843 207-470 limits assumed): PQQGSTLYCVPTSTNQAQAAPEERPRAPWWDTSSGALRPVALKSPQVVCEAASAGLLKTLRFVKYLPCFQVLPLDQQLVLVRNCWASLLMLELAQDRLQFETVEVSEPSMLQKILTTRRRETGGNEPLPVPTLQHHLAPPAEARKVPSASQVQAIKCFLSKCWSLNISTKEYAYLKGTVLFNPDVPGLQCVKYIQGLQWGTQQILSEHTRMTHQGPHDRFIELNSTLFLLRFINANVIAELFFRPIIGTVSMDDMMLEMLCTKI
hcDAF-12 act: activators of H. contortus DAF-12 nuclear receptor. hit rate 1.4% among 370,000. AID 652067. HEK293 hcDAF-12 lit1-tk-luc reporter, luminescence; 0% DMSO, 100% Δ7-dafachronic acid. activation, % at 6.8 µM;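 active = activation above the mean of all tested compounds plus 3 SD, cut at about 5.5% in these data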;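 also: 100% = response to 3 µM Δ7-dafachronic acid high control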
hgDAF-12 ag: agonists of H. glycines DAF-12 nuclear receptor; HEK293 GAL4-hgDAF12 UAS-luciferase reporter, agonist luminescence; normalized to butyrate control; activation, % at 6.8 µM; hit rate 1.8% among 370,000; AID 687014;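 active = activation above a cutoff set at the mean of all screened compounds plus 3 SD, cut at about 10% in these data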;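 also: 0% = DMSO wells and 100% = sodium butyrate wells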
ssDAF12 agonist: S. stercoralis DAF-12 activation, primary screen. hit rate 1% among 370,000. HEK293 ssDAF-12/GRIP1 lit1-tk-luc reporter, luminescence; % of 3 µM dafachronic acid response. activation, % at 6.8 µM. AID 652126;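 active = activation above the mean over all tested compounds plus 3 SD, cut at about 0.9% in these data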;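 also: 0% = DMSO-only wells and 100% = 3 µM delta7-dafachronic acid wells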
hgDAF12 conf: confirmation of H. glycines DAF-12 agonists; AID 743050; activation, % at 6.8 µM; hit rate 80% among 3,300; HEK293 GAL4-hgDAF12 luciferase reporter, agonist mode; percent of butyrate response; shares compounds with hgDAF-12 ag;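 active = mean activation over triplicate wells above the hit cutoff derived from the earlier primary screen, cut at about 11% in these data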;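 also: 0% = DMSO low control and 100% = 2 mM sodium butyrate high control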
LXRb DAF12 ctr: activates human LXR-beta, counter-screen for DAF-12 agonists; activation, % at 6.8 µM; HEK293 Gal4-LXR luciferase reporter, 24 h; 3,300 tested, under 10 active; AID 743051; shares compounds with hgDAF-12 ag;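 active = mean activation of the triplicate above a set limit carried over from the primary screen, none filed active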
* = called active by the depositor; x = not tested or not shown.

SMILES | DAX1 inh-1 | DAX1 inh-2 | hcDAF-12 act | hgDAF-12 ag | ssDAF12 agonist | hgDAF12 conf | LXRb DAF12 ctr
COc1ccccc1C(=O)OCCc1ccccc1 | 3 | 4 | 6.2* | 17* | 0.9* | 11* | 0
O=C1C=C(N2CCCCCC2)C(=O)N1c1ccc(Cl)cc1 | 2 | 4 | 5 | 15* | 0 | 5 | 1
CCOC(=O)C1(Cc2ccccc2Cl)CCN(C(=O)CN2CCOC2=O)CC1 | 2 | 2 | 2 | 17* | 0 | 10 | 0
CN=c1scc(-c2ccccc2F)n1/N=C(\C)c1cccnc1 | 3 | 2 | 4 | 15* | 0 | 12* | 1
O=C(NCCc1c[nH]c2ccccc12)OCc1cn(Cc2ccccc2Cl)nn1 | 0 | x | -1 | -2 | 0 | x | x
COc1ccc(C(C)NC(=O)C2CCN(CCCc3ccccc3)CC2)cc1OC (configuration not stated) | 0 | x | 2 | -1 | -1 | x | x
Cc1ccc(/C=N/NC(=O)c2ccccn2)s1 | 3 | 1 | 4 | 15* | 0 | 14* | 1
CCOC(=O)N1CCC(NC(=O)c2cc3ccccn3n2)CC1 | 1 | 0 | -1 | 16* | -2 | -1 | 0
CCSc1nnc(NC(=O)c2cc(C)nc3ccccc23)s1 | -1 | 0 | 0 | 0 | -1 | x | x
CCN(CC)c1ccc(/C=N/NC(=O)c2cnccn2)cc1 | 0 | 0 | 1 | 18* | 0 | 18* | 0
COc1ccc(C2CC(=O)C(c3cccc(Cl)c3)=CN2Cc2ccccc2)cc1 (configuration not stated) | -2 | x | -3 | 3 | -1 | x | x
O=C(c1ccccc1)c1ccc2c(c1)OCCCO2 | 1 | 4.6* | 6.2* | 15* | 0 | 18* | 1
CCC1(CC)NC(=O)N(CC(=O)N2CCc3ccccc32)C1=O | 0 | 1 | 3 | 1 | -1 | x | x
O=C(Nc1nnc(CCc2ccccc2)s1)c1ccccc1F | 1 | 0 | -1 | 0 | -1 | x | x
O=C(CSC1CCc2ccccc21)NNC(=O)Nc1ccc(Cl)cc1 (configuration not stated) | 1 | x | 6.5* | 16* | 1 | 8 | 0
Cc1cc(NC(=O)OC2CCCCC2)ccc1[N+](=O)[O-] | 1 | 1 | 2 | 17* | 0 | 14* | 1
Cc1cc(C)n2nc(C(=O)Nc3nccs3)nc2n1 | 1 | 2 | 4 | 17* | 0 | 12* | 0
CCOC(=O)N1CCN(C(=O)C[C@H]2C[C@@]3(C(=O)OC)C(=C[C@H](C4CCCC4)O[C@@H]3C)N(CCc3ccc(OC)c(OC)c3)C2=O)CC1 | -2 | x | -3 | -3 | -1 | x | x
Cn1ccs/c1=N\C(=O)Nc1cccc(Cl)c1 | 3 | 1 | 2 | 16* | 0 | 11* | 1
CC1CCCCC12NC(=O)N(CC(=O)OCc1cccc(F)c1)C2=O (configuration not stated) | 0 | 1 | -1 | 0 | 0 | x | x
CCCCn1c(N)c(N(CC(C)C)C(=O)c2oc3ccc(OCC)cc3c2C)c(=O)[nH]c1=O | -2 | 0 | 1 | -3 | -1 | x | x
CCOC(=O)C1CCCN(C(=O)c2ccc3nc(-c4cccc(OC)c4)oc3c2)C1 (configuration not stated) | -4 | -2 | 3 | 14* | 0 | 12* | 1
COC(=O)[C@]12C[C@H](CC(=O)N3CCC(c4ccccc4)CC3)C(=O)N(CCC3=CCCCC3)C1=C[C@H](C(C)(C)C)O[C@@H]2C | 1 | x | 0 | 1 | -1 | x | x
COc1cccc(C(=O)Nc2nc3ccccc3s2)c1 | 3 | 3 | 6.3* | 17* | 2.4* | 20* | 1
Cc1nn(-c2ccccc2)cc1C(=S)Nc1ccccc1 | 1 | 2 | -1 | 14* | -1 | 7 | 0
SMILES | DAX1 inh-1 | DAX1 inh-2 | hcDAF-12 act | hgDAF-12 ag | ssDAF12 agonist | hgDAF12 conf | LXRb DAF12 ctr
Cc1ccc(-c2nc(-c3cccnc3)no2)cc1 | 3 | 3 | 3 | 14* | 0 | 18* | 1
CN(c1ccccc1)S(=O)(=O)c1cccc(C(=O)NCc2ccccc2CN2CCCC2)c1 | 0 | 0 | 0 | 1 | -1 | x | x
CCCn1c(C)c(CC(=O)Nc2ccc(N(C)c3ccccn3)cc2)c2ccccc21 | 0 | x | 1 | 0 | -1 | x | x
Cc1ccc(NC(=O)C[n+]2cc(-c3ccccc3)n3c2CCC3)cc1 | 0 | x | -1 | -1 | -1 | x | x
CCc1ccc(-c2cc(C(=O)N/N=C/c3ccco3)[nH]n2)cc1 | 2 | 1 | 4 | 14* | 0 | 3 | 0
O=C(Nc1ccc([N+](=O)[O-])cc1)Nc1ccc2c(c1)OCCO2 | 0 | 3 | 3 | 17* | 0 | 20* | 1
O=C(OCc1nc2ccccc2s1)c1ccc([N+](=O)[O-])o1 | x | 0 | x | x | x | x | x
CC(=O)c1cccc(NC(=O)c2cnccn2)c1 | 0 | 2 | 0 | -2 | -1 | x | x
CC(=O)NC(Cc1ccccc1)P(=O)(O)O (configuration not stated) | 0 | x | 0 | 2 | -1 | x | x
O=C(Nc1ccccn1)c1ccc(Br)s1 | 1 | 0 | 1 | 16* | 1 | 13* | 1
O=C1c2ccccc2C(c2nnnn2-c2ccc3c(c2)OCCO3)N1CCc1ccc(O)cc1 (configuration not stated) | 3 | x | 0 | -1 | -1 | x | x
CC(C)(C)n1cnc2cc(NC(=O)c3ccc(Cl)cc3)ccc21 | 3 | 4 | 5 | 14* | 1.3* | 19* | 2
Cc1cc(NC(=O)CSc2nnc(CNC(=O)c3ccccc3)o2)no1 | 2 | 0 | 1 | 0 | -1 | x | x
C/C(=N\NC(=O)c1cccs1)c1ccc2c(c1)OCO2 | 3 | x | 5 | 20* | 0 | 8 | 0
O=S1(=O)N=C(N(CCO)/N=C/c2ccc(Br)cc2)c2ccccc21 | -1 | 0 | -2 | -1 | -1 | x | x
Cc1ccc(-c2nc(-c3ccncc3)no2)cc1C | 2 | 4 | 2 | 18* | 0 | 19* | 1
O=C1CCc2cc(S(=O)(=O)Nc3ccccc3F)ccc2N1 | 0 | 0 | 0 | 25* | -2 | 0 | 0
O=C(N/N=C/c1ccc(Cl)cc1Cl)c1cccc(F)c1 | 3 | 3 | 4 | 15* | 0 | 15* | 1
N=c1c2c(-c3ccccc3)c(-c3ccccc3)n(CCc3ccccc3)c2ncn1C1CCC(O)CC1 (configuration not stated) | -2 | x | 0 | -5 | -1 | x | x
Cc1ccsc1/C=N/Nc1nc(Cl)c(Cl)cc1Cl | 0 | 2 | 5 | 7 | 0 | x | x
C[C@H]1COc2cc(NCCO)ccc2S(=O)(=O)N1 | -1 | x | 1 | 2 | -1 | x | x
COc1ccc(-c2csc(/C=C/c3ccc4c(c3)OCO4)n2)cc1OC | 0 | 1 | -2 | -1 | -2 | x | x

Screening results as filed in PubChem BioAssay.
